CYP2C19 act: human CYP2C19 activators, primary screen, biochemical, luminescence. AID 1025, 2008. recombinant CYP2C19, luciferin-H EGE luminescence; hits give high values; 0 = fully inhibited enzyme, 1 = untreated enzyme. activation factor at 5 µM. 96,000 tested, under 10 active. Cytochrome P450 2C19 (Homo sapiens), P33261;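 active = activation factor of at least 2 at 5 µM in the primary screen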;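 also: 0 = wells with 2.5 mM tranylcypromine and 1 = vehicle-only wells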
CYP2C9 inh: blockers of cytochrome P450 2C9 activity – biochemical, luminescence, ADME assay, primary screen; CYP2C9 Supersomes, luciferin-H conversion; hit rate 20% among 96,000; inhibition, % at 5 µM; P11712; AID 777, 2007;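 active = blocking of liver enzyme CYP2C9 beyond about 50% at 5 µM, limit read from the data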
CYP2C9 act: human CYP2C9 activators, primary screen, biochemical, luminescence | hit rate 1.4% among 96,000 | Cytochrome P450 2C9 (Homo sapiens), P11712 | activation factor at 5 µM | recombinant CYP2C9, luciferin-H conversion; hits give high values; factor 1 = untreated enzyme, 0 = blocked;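 active = activation factor of 2 or more for CYP2C9 at a 5 µM dose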;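 also: 0 = sulfaphenazole-blocked wells and 1 = vehicle-only wells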
Cav32 inh: Cav3.2 calcium influx blockers – cell-based, Fluo-4 calcium fluorescence, FDSS, MLSMR library, primary screen; AID 449739, 2010; Voltage-dependent T-type calcium channel subunit alpha-1H (Homo sapiens), O95180; Cav3.2-expressing cells; hits give low values; hit rate 4% among 100,000; B-score at 10 µM;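 active = single-dose well whose peak fluorescence ratio is a statistical outlier from its plate by either plate-standardised score or position-corrected B-score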
Target sequence (O95180 whole entry, looked up): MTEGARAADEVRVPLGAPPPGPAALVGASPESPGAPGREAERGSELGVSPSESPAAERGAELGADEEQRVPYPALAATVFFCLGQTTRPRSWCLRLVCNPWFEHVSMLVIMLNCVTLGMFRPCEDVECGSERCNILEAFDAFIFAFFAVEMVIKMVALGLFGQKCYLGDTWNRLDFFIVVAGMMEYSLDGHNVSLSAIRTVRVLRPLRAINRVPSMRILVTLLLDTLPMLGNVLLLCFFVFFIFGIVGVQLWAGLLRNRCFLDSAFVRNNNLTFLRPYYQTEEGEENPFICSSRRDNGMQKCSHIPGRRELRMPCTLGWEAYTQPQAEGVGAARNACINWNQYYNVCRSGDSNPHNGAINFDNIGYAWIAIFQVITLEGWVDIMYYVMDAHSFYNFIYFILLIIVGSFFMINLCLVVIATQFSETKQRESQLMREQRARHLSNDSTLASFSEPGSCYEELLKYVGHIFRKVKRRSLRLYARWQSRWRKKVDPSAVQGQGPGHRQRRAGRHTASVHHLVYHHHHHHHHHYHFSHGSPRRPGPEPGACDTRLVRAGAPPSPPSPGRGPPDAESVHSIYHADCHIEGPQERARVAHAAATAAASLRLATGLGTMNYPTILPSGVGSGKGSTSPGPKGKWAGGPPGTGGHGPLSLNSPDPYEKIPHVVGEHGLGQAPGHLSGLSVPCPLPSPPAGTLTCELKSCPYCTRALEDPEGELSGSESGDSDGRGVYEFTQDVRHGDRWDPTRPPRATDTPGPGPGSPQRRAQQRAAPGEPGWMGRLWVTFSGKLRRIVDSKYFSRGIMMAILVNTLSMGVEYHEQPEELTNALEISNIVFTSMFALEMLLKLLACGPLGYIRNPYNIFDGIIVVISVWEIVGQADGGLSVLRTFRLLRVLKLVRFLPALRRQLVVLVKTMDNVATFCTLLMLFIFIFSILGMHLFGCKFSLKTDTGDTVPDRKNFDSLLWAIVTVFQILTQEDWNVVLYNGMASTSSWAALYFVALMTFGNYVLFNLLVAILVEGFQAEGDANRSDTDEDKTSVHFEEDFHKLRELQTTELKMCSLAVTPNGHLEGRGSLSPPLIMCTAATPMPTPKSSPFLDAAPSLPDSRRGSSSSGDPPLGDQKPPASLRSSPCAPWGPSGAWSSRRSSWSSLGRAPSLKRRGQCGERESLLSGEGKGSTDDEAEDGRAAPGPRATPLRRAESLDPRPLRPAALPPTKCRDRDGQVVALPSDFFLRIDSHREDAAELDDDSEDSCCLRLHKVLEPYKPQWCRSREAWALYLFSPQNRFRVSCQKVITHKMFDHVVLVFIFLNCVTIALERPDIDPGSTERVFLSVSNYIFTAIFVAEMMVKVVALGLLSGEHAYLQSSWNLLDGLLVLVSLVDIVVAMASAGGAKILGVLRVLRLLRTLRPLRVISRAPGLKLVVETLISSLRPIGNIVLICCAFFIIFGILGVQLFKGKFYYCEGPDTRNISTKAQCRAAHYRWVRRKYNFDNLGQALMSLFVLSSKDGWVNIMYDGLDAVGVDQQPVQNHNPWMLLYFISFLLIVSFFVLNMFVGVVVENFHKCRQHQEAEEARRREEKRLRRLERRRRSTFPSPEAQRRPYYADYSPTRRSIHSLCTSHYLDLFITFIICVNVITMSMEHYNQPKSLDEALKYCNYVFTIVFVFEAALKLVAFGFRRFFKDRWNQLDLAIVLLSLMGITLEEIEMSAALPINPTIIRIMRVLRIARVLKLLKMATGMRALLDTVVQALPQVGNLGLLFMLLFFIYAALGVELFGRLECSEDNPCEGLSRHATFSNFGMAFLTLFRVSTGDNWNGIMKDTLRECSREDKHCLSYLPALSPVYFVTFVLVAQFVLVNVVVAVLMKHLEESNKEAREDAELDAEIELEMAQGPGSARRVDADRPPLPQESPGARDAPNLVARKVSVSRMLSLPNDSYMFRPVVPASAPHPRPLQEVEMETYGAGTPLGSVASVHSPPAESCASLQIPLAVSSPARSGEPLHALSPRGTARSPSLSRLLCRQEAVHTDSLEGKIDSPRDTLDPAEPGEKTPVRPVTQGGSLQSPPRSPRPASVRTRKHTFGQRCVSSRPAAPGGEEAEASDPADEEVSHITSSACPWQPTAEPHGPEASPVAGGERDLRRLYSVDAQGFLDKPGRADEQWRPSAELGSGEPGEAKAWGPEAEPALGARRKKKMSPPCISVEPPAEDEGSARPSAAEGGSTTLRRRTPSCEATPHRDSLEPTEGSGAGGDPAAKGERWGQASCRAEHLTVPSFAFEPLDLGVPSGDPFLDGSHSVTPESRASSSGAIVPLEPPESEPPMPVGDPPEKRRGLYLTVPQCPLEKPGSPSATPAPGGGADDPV
CYP2C19 inh: blockers of cytochrome P450 2C19 activity – biochemical, luminescence, ADME assay, primary screen | P33261 | CYP2C19 Supersomes, luciferin-H EGE luminescence, 30 min | inhibition, % at 5 µM | hit rate 21% among 96,000;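 active = CYP2C19 inhibition above a set limit at 5 µM in the primary screen, cut at about 50% in these data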;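 also: plate controls were negative control wells for no effect and 2.5 mM tranylcypromine positive control for full effect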
Numbers without * were called inactive; nt = not tested or not shown. Hits are enriched below; roughly 27% of the tested compounds scored in any of these assays.

SMILES | CYP2C19 act | CYP2C9 inh | CYP2C9 act | Cav32 inh | CYP2C19 inh
CCc1ccccc1NC(=O)C1CC(c2ccc(F)cc2)=NO1 (configuration not stated) | 0.2 | -40.3 | 1.4 | 0.158 | 82.7*
COc1cccc(C2N(c3cccc(Cl)c3)C(=O)C3CCCN32)c1 (configuration not stated) | 0.3 | 88.4* | 0.1 | -0.56 | 69.7*
Cc1sc(NC(=O)CN(Cc2ccc(F)cc2)C(=O)C(C)C)c(C(N)=O)c1C | 0.5 | 25.5 | 0.7 | nt | 51.4*
Clc1cccc(Cl)c1Cn1c(-c2cccnc2Cl)nc2ccccc21 | 0.6 | 46.4 | 0.5 | -3.22 | 35.9
O=C(Nc1cccc([N+](=O)[O-])c1)C12CC3CC(C1)CC(n1cnc([N+](=O)[O-])n1)(C3)C2 | 0.9 | 6.9 | 0.9 | nt | 13.7
Cc1ccc(S(=O)(=O)NNc2ccccc2)cc1 | 0.8 | -15.6 | 1.2 | -0.148 | 20.5
O=C(CSc1nc2ccccc2n1CC(=O)NCc1ccccc1)NCc1ccco1 | 0.2 | 81.8* | 0.2 | 0.0339 | 79.1*
Cc1ccc2oc3nc(C)c(C(=O)O)cc3c(=O)c2c1 | 0.4 | 31.1 | 0.7 | 1.48 | 60.5*
CCOC(=O)C(C)Sc1nc2c(c(=O)[nH]c(=O)n2C)n1CCc1ccccc1 (configuration not stated) | 0.6 | 51.5* | 0.5 | 0.31 | 39.9
C=CCn1c(SC(C)C(=O)NC2(C#N)CCCCC2)nnc1-c1ccc(OC)cc1 (configuration not stated) | 0.6 | 26.4 | 0.7 | -0.0259 | 37.5
Cc1c(C(=O)OCc2ccccc2)[nH]c2c1C(=O)CC(c1ccco1)C2 (configuration not stated) | 0.5 | 88.7* | 0.1 | -1.06 | 46.8
Cc1cc(Nc2cnc3ccccc3n2)n(-c2ccccc2)n1 | 0.3 | 72.5* | 0.3 | -4.62* | 69.0*
O=S(=O)(N/N=C\c1c(F)cccc1Cl)c1ccc(Cl)cc1 | 0.2 | 63.9* | 0.4 | nt | 81.0*
COc1ccc(Nc2oc(COc3ccccc3F)nc2C#N)cc1 | 0.5 | 60.3* | 0.4 | -1.28 | 54.2*
Cc1csc(NC(=O)C(Cc2ccccc2)n2cccc2)n1 (configuration not stated) | 0.6 | 62.6* | 0.4 | -4.92* | 37.1
CCOc1ccc(N2C(=O)CC(n3ccc(C)n3)C2=O)cc1 (configuration not stated) | nt | nt | nt | 0.78 | nt
c1ccc(-c2ccc(C3=Nn4c(Cn5nnc6ccccc65)nnc4SC3)cc2)cc1 | 1 | 15.6 | 0.8 | 0.29 | -3.4
COc1ccc(C2SCCN2S(=O)(=O)c2ccc(NC(C)=O)cc2)cc1 (configuration not stated) | 0.5 | 43.0 | 0.6 | -0.392 | 54.6*
CC(C)(C)OC(=O)N1CCC(C(=O)N[C@@H](Cc2ccccc2)C(=O)O)CC1 | 1.2 | 8.9 | 0.9 | -1.39 | -16.9
CC1(C(=O)O)CCC(C(=O)NCCc2ccccc2)C1(C)C (configuration not stated) | 1 | -10.5 | 1.1 | 0.289 | -1.1
c1ccc(-c2nnc3ccc(N4CCC5(CC4)OCCO5)nn23)cc1 | 0.9 | 47.6 | 0.5 | -1.67 | 9.8
CC12CCC(C(=O)Nc3ncc([N+](=O)[O-])s3)(OC1=O)C2(C)C (configuration not stated) | 1.2 | -6.1 | 1.1 | -0.418 | -19.3
COc1ccccc1Oc1ccc2c(c1)C(=O)N(c1cccc(O)c1)C2=O | 0.8 | 19.8 | 0.8 | -0.374 | 18.1
COc1ccc(Cl)cc1Nc1nc(-c2sc(NC(=O)CC(C)C)nc2C)cs1 | 0.7 | 51.9* | 0.5 | 1.54 | 32.5
COc1ccc(C(CNC(=O)c2ccc3c(c2)C(=O)N(CCC(C)C)C3=O)N2CCOCC2)cc1 (configuration not stated) | 0.1 | 88.3* | 0.1 | -4.54 | 87.5*
SMILES | CYP2C19 act | CYP2C9 inh | CYP2C9 act | Cav32 inh | CYP2C19 inh
CCCOc1ccc2c(=O)c(-c3cc(C(=O)OC)oc3C)c(C)oc2c1 | 0.8 | 47.5 | 0.5 | 1.14 | 19.7
CCOC(=O)c1cccc(NC(=O)COc2ccc([N+](=O)[O-])cc2)c1 | 0.4 | 77.2* | 0.2 | -2.66 | 56.6*
O=C(COc1ccc(S(=O)(=O)NC2CCCCC2)cc1Cl)N1CCN(c2ccccc2)CC1 | 0.3 | 100.1* | 0 | -3.29 | 67.8*
CN(C)S(=O)(=O)c1ccc(C(=O)N2CCN=C2SCc2cccnc2)cc1 | 1.1 | -3.1 | 1 | 0.0627 | -9.3
O=C(C1CC1)N1CCc2[nH]c3ccccc3c2C1 | nt | nt | nt | 1.65 | nt
C=CCOn1c(=O)c(=O)n(OCc2ccccc2)c2ccccc21 | 0 | -4.4 | 1 | 1.04 | 96.6*
O=C(CN1C(=O)c2ccccc2S1(=O)=O)NC1CCCCCC1 | 0.3 | 12.5 | 0.9 | 0.718 | 65.6*
COc1ccc(OCC(=O)Nc2cccc3cccnc23)cc1 | 0 | -40.5 | 1.4 | -1.25 | 96.8*
Cc1ccc(Sc2c(C)nn(C(=O)c3cccc(S(=O)(=O)N4CCOCC4)c3)c2C)cc1 | 0.5 | 78.5* | 0.2 | -1.87 | 52.8*
Cc1ccc(C(=O)OCC(=O)NCc2ccco2)cc1 | 0.9 | 37.7 | 0.6 | nt | 6.1
Cc1nc2c(n1C1CCCCC1)C(=O)c1ccccc1C2=O | 0.2 | 55.4* | 0.4 | nt | 80.9*
O=C(NCCn1cc(SCC(=O)N2CCOCC2)c2ccccc21)c1ccccc1 | 0.6 | 16.8 | 0.8 | -0.00633 | 40.3
Cc1ccc(SCC(=O)NCc2ccco2)cc1 | nt | nt | nt | 0.417 | nt
FC(F)(F)c1ccc(CN2CCCCCC2)cc1 | 0.5 | 18.4 | 0.8 | -0.00219 | 52.8*
CC1Cc2ccccc2N1S(=O)(=O)c1cccc(C(=O)c2nccn2C)c1 (configuration not stated) | 0.6 | 44.4 | 0.6 | -0.0611 | 36.2
O=C(O)C1CC(=O)N(Cc2ccc3c(c2)OCO3)C1 (configuration not stated) | 1.2 | -21.9 | 1.2 | -3.25 | -18.5
O=C(CSCc1ccc(Cl)cc1)N/N=C/c1ccc(OCC(=O)Nc2ccccc2)cc1 | 1.1 | 4.8 | 1 | 0.178 | -11.6
O=c1cnc2ccccc2n1CC1CCCCC1 | 0 | 32.4 | 0.7 | -0.114 | 95.8*
Cc1cc(N2CCCCC2)nc(SCC(=O)c2ccccc2)n1 | 0.8 | 26.4 | 0.7 | -4.03 | 25.0
Cc1nnc(SCC(=O)Nc2ccc(Br)cn2)[nH]c1=O | 1.2 | 3.6 | 1 | 0.0362 | -20.4
CN(C)S(=O)(=O)c1ccc(NC(=O)COC(=O)c2ccccn2)cc1 | 1 | -8.1 | 1.1 | 1.19 | -2.8
COc1ccc(OC)c(Nc2nc(-c3sc(NC(=O)c4ccccc4)nc3C)cs2)c1 | 1.1 | 13.8 | 0.9 | 0.671 | -5.8
COCCn1c(-c2ccc(Cl)cc2)cnc1SCC(=O)NCc1cccs1 | 0.1 | 85.8* | 0.1 | -3.3 | 92.0*
CN1CCN(Cc2cc(=O)oc3cc4c(cc23)CCC4)CC1 | 0.4 | 63.6* | 0.4 | -0.0135 | 63.1*
CN(C)CCNCc1ccccc1OC1CCCC1 | 1.2 | -17.2 | 1.2 | 0.057 | -17.2
Cc1ccc(N2C(=O)[C@@H]3[C@H](C2=O)C2c4ccccc4C=CN2[C@@H]3C(=O)c2ccco2)cc1 (some centres not stated) | 0.9 | 33.7 | 0.7 | -0.235 | 11.4

Source: PubChem (several laboratories)
